Compounds without any hit were thinned out: in the full panel of roughly 83,000, 20% have a hit.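 Values shown are percent growth following 48 h exposure of cells in 96-well plates to a single concentration of compound; below 10 was considered active.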 A number with no mark means an inactive call. Calls of active or inactive are those of the source.
How the values were obtained:
Test in all cases: NCI-60 one-dose screen, 48 h (100 = growth as untreated, 0 = no growth, -100 = all killed)
Conditions in all cases: 10 µM unless noted
HT29 colon = system: HT29 colon
SNB-75 CNS = system: SNB-75 CNS
SNB-19 CNS = system: SNB-19 CNS
U251 CNS = system: U251 CNS
SK-MEL-5 melanoma = system: SK-MEL-5 melanoma
UACC-62 melanoma = system: UACC-62 melanoma
LOX IMVI melanoma = system: LOX IMVI melanoma
SK-MEL-28 melanoma = system: SK-MEL-28 melanoma
SK-MEL-2 melanoma = system: SK-MEL-2 melanoma
EKVX NSCLC = system: EKVX NSCLC
SN12C renal = system: SN12C renal
UO-31 renal = system: UO-31 renal
TK-10 renal = system: TK-10 renal
ACHN renal = system: ACHN renal
CAKI-1 renal = system: CAKI-1 renal
MOLT-4 leukemia = system: MOLT-4 leukemia
SR leukemia = system: SR leukemia
A498 renal = system: A498 renal
CCRF-CEM leukemia = system: CCRF-CEM leukemia

SMILES	growth (HT29 colon)	growth (SNB-75 CNS)	growth (SNB-19 CNS)	growth (U251 CNS)	growth (SK-MEL-5 melanoma)	growth (UACC-62 melanoma)	growth (LOX IMVI melanoma)	growth (SK-MEL-28 melanoma)	growth (SK-MEL-2 melanoma)	growth (EKVX NSCLC)	growth (SN12C renal)	growth (UO-31 renal)	growth (TK-10 renal)	growth (ACHN renal)	growth (CAKI-1 renal)	growth (MOLT-4 leukemia)	growth (SR leukemia)	growth (A498 renal)	growth (CCRF-CEM leukemia)
CC(=O)c1cc(C(=O)c2ccc3c(c2)Sc2ccccc2N3)c2c(C)cc(C)cn12	-15% (active)	-2.02% (active)	36.5%	14.6%	-36.5% (active)	23.1%	16.6%	40.4%	26.3%	34.3%	20.7%	22.5%	34.6%	12.2%	9.64% (active)	19.2%	5.45% (active)	–	–
O=C(/C=C/c1cc2ccccc2[nH]c1=O)c1ccc(Cl)cc1	6.1% (active)	16.8%	47.6%	24.8%	56.2%	31.4%	-69.2% (active)	80.1%	18.8%	63.7%	–	29.8%	48.5%	51.6%	42.1%	2.61% (active)	–	13.7%	–
O=c1ccn(C2OC(CO)C(O)C2F)c(=O)[nH]1 (stereo unspecified)	104%	93%	101%	113%	107%	92.4%	106%	116%	119%	102%	102%	101%	124%	107%	107%	168%	111%	–	119%
COc1ccc(/C=C/C(=O)Nc2cccnc2Nc2ccc(F)cc2)cc1	109%	97.3%	87.9%	93.4%	87.2%	86.6%	98.9%	98.6%	120%	88.4%	89.3%	95.4%	113%	104%	86.5%	80.1%	88.7%	–	112%
CN(CC(=O)Nc1nc2ccccc2[nH]1)S(=O)(=O)c1ccc(Cl)cc1	64.7%	101%	92.4%	78.9%	84.1%	66.9%	64.7%	121%	53.7%	95.4%	93.9%	28.8%	–	83.5%	89.8%	58.5%	89.9%	91.7%	44.6%
COc1cc(/C=C/C(=O)Nc2cccnc2Nc2cc(OC)c(OC)c(OC)c2)cc(OC)c1OC	94.3%	82.1%	96.5%	91.3%	93.6%	84.4%	101%	103%	96.4%	92%	76.1%	89.8%	116%	96.5%	82.3%	94.1%	92.5%	–	66.1%
CC/C=C\C=C/C(=O)N/C=C/CC1Cc2cccc(O)c2C(=O)O1 (stereo unspecified)	44.1%	18.7%	56%	57.7%	13%	61.4%	75%	76.9%	95.8%	88.8%	101%	–	109%	145%	69.5%	47.5%	-67.6% (active)	47.9%	–
CCCc1cc(=O)n2c(C(=O)Nc3ccccc3OC)c(C(=O)Nc3ccc(F)cc3)sc2n1	38.2% [30 µM]	12.8% [30 µM]	26.7% [30 µM]	14.7% [30 µM]	45.4% [30 µM]	66.6% [30 µM]	44.5% [30 µM]	68.5% [30 µM]	91.6% [30 µM]	52.8% [30 µM]	58.1% [30 µM]	19.7% [30 µM]	37.7% [30 µM]	20.3% [30 µM]	5.5% [30 µM] (active)	65.8% [30 µM]	9.34% [30 µM] (active)	–	58.4% [30 µM]
O=C(N1CCC(CN=c2cc3n(-c4ccc(Cl)cc4)c4ccccc4nc-3cc2Nc2ccc(Cl)cc2)CC1)N1CC1	-97.9% (active)	-60.6% (active)	-67.7% (active)	-62.5% (active)	-97.6% (active)	-77.5% (active)	-67.5% (active)	-90.8% (active)	-80.8% (active)	-62.5% (active)	-76% (active)	-96.3% (active)	–	-71.7% (active)	–	-22.6% (active)	-74.5% (active)	-59.9% (active)	–

— PubChem BioAssay (NCI)
